Most compounds without a hit are left out; they make up all but 7.3% or so of the library.
ELG1 genotoxic: inducers of genotoxicity in HEK293T ELG1-luciferase cells; HEK293T ELG1-luciferase reporter, luminescence, 16 h; Potency, µM (top dose mostly 46 µM), for inactives: at the highest dose activity change, positive = activation, usual class: activators; hit rate 1.3% among 330,000; AID 504466; note: % of control where 0% means no effect; nearly all actives have a fitted effect of over 60% in size
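HEK293T cells expressing luciferase-tagged ELG1 were exposed to compound or DMSO vehicle for 16 hr at 37 °C and 5% CO2. Luciferase activity was then measured with ONE-Glo after 30 min at room temperature.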
NPC1 prom act: NPC1 promoter activation. Huh7 NPC1 promoter luciferase reporter, 24 h. Potency, µM (top dose mostly 9.22 µM), without a hit: at the highest dose activation, usual class: activators. hit rate 2.4% among 320,000; note: % of control where 0% means no effect; nearly all actives have a fitted effect of over 60% in size
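Stable NPC1-promoter luciferase Huh7 line; cpd (DMSO) 24 h, 37 °C, 5% CO2; Amplite luciferase reagent 10 min RT; luminescence readout. qHTS format.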
FLuc modulator: firefly luciferase modulation, counter-screen for miR-21 project; hit rate 6.9% among 360,000; Potency, µM (titrated, usually from 57.5 µM), for the others: at the top dose activity change, negative = inhibition, most hits filed as inhibitors; purified FLuc, Km substrates, luminescence inhibition; P08659;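 note: plate controls were vehicle for no effect and reference inhibitor for full effect; nearly all actives have a fitted effect of over 55% in size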
Target sequence (P08659 whole entry, looked up): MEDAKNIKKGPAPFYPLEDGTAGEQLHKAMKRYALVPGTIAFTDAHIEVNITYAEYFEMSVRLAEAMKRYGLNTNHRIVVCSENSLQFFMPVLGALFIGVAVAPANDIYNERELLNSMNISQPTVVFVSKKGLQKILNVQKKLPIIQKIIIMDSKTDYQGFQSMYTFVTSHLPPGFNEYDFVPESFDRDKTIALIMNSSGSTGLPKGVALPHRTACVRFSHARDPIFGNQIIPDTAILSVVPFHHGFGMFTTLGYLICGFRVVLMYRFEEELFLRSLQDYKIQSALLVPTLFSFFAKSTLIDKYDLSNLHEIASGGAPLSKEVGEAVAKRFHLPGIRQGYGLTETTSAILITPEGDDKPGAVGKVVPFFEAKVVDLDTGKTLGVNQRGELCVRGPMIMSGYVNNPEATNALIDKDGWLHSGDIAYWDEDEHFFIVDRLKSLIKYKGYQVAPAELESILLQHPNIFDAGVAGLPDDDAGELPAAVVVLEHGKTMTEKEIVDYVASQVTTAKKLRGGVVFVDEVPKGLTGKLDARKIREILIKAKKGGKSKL
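Purified P. pyralis luciferase, 10 nM final, with Km-level 10 uM D-luciferin and 10 uM ATP in 50 mM Tris acetate pH 7.5, 10 mM Mg acetate, 0.01% Tween-20, 0.05% BSA; 6-point qHTS titration about 60 µM downward; luminescence read.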
KinaseGlo FLuc: Kinase-Glo luciferase inhibition (counter-screen) | AID 1379 | hit rate 0.28% among 200,000 | Potency, µM (top dose mostly 38.3 µM), inactives show at the top dose activity change, negative = inhibition, hits mostly inhibitors | Kinase-Glo luciferase, ATP luminescence, 8 min | Q27757; note: % is set by controls: 0 for no effect and ±100 for the full control effect; nearly all actives have a fitted effect of over 60% in size
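Light output from Kinase-Glo luciferase with luciferin and 10 uM ATP in 50 mM imidazole pH 7.2, KCl, MgCl2, Tween 20, BSA; compound pin-delivered, 8-min ambient incubation, then luminescence read.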
Rab9 prom act: activates the Rab9 promoter; Huh7 Rab9 promoter-luciferase reporter, luminescence, 24 h; hit rate 2.8% among 320,000; Potency, µM (titrated, usually from 9.22 µM), for the others: top-dose activation, negative = inhibition, actives largely listed as activators; note: % of control where 0% means no effect; nearly all actives have a fitted effect of over 60% in size
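Steps: seed 1500 Huh7 Rab9-luc cells per well, rest 2 h at 37 °C; add compound in DMSO; incubate 24 h; add luciferase reagent, 10 min ambient; read luminescence.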
SMN2 splice enh: increases expression of the SMN2 splice variant | HEK293 SMN2-luciferase splicing reporter, luminescence, 30-36 h | Potency, µM (top dose mostly 46.1 µM), inactives show top-dose activity change, positive = activation, hits mostly activators | hit rate 2.8% among 210,000; note: % of control where 0% means no effect; nearly all actives have a fitted effect of over 55% in size
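qHTS luciferase splicing reporter: luminescence rises when SMN2 exon 7 is included in transfected HEK293 cells. Compound exposure lasted 30-36 h at 37C, with 4.5 mM final sodium butyrate as control, followed by a ONE-Glo read.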
An asterisk follows results filed as active. Calls come from the whole dose curve; as a rule, active = well fitted curve in the direction sought with a large enough effect; inconclusive = small, poorly fitted or top-dose-only effect, or another doubt; inactive = no such curve, though single readings can be large; an effect the other way counts as inactive or inconclusive. Potency is the fitted concentration of half-maximal effect.

CCC(=O)Nc1nc2nc(C)cc(=O)n2[nH]1 was read as ELG1 genotoxic -9%, NPC1 prom act 5%, FLuc modulator 8%, KinaseGlo FLuc 16%, Rab9 prom act 0% and SMN2 splice enh 9%.
For COc1cccc(NC(=O)c2c(C)nn(-c3ccccc3)c2Cl)c1 the results were ELG1 genotoxic 0%, NPC1 prom act 18%, FLuc modulator 17µM* and Rab9 prom act inconclusive.
CC(=O)Nc1ccc(N/C(=N\S(=O)(=O)c2ccccc2)c2ccccc2)cc1 was read as ELG1 genotoxic -2%, NPC1 prom act -1%, FLuc modulator 2% and Rab9 prom act 9%.
CCC(=O)Nc1cccc(C(=O)/C=C/c2ccc(F)cc2)c1 was read as ELG1 genotoxic -20%, NPC1 prom act -4%, FLuc modulator 15µM*, KinaseGlo FLuc 1%, Rab9 prom act -14% and SMN2 splice enh -62%.
Screening CCn1cc(/C=N\NC(=O)c2csc3ccccc23)c(C)n1 returned ELG1 genotoxic 29%, NPC1 prom act 1%, FLuc modulator inconclusive, KinaseGlo FLuc 1%, Rab9 prom act 9% and SMN2 splice enh -11%.
O=C(N/N=C/c1ccccc1)NC1CCCCC1 was read as ELG1 genotoxic 14%, NPC1 prom act 16%, FLuc modulator inconclusive, KinaseGlo FLuc -1%, Rab9 prom act 22% and SMN2 splice enh 26%.
`Cc1ccccc1OCC(=O)N/N=C/c1cn(C)c2ccccc12` gave ELG1 genotoxic -2%, NPC1 prom act -1%, FLuc modulator 15µM* and Rab9 prom act 13%.
`Cc1c(C(=O)N(C)CCOc2ccccc2)oc2c(Cl)cccc12` gave ELG1 genotoxic 4%, NPC1 prom act 1%, FLuc modulator inconclusive and Rab9 prom act 16%.
Screening CN(C)c1nc(-c2ccc([N+](=O)[O-])cc2)cs1 returned ELG1 genotoxic 12µM*, NPC1 prom act 28%, FLuc modulator 12µM*, KinaseGlo FLuc -5%, Rab9 prom act inconclusive and SMN2 splice enh -12%.
`CCn1c(=O)c2sccc2n2c(CCCC(=O)N3CCN(c4cc(Cl)ccc4C)CC3)nnc12` gave FLuc modulator 4%.
Screening CC1CC(C)CN(S(=O)(=O)c2cccc3cccnc23)C1 (stereo unspecified) returned ELG1 genotoxic -6%, NPC1 prom act -1%, FLuc modulator -12%, KinaseGlo FLuc -4%, Rab9 prom act 1% and SMN2 splice enh -28%.
`C=CCn1c(-c2ccccc2)c[nH]c1=S` gave ELG1 genotoxic 13µM*, NPC1 prom act 24%, FLuc modulator 27µM*, KinaseGlo FLuc -14%, Rab9 prom act 28% and SMN2 splice enh -2%.
For CSc1cccc(NC(=O)Cc2ccccc2[N+](=O)[O-])c1 the results were ELG1 genotoxic 3%, NPC1 prom act -1%, FLuc modulator inconclusive, KinaseGlo FLuc 3%, Rab9 prom act -3% and SMN2 splice enh 27%.
`COc1ccccc1C(=O)O/N=C(\N)c1ccc(Cl)cc1` gave ELG1 genotoxic inconclusive, NPC1 prom act inconclusive, FLuc modulator 21µM*, KinaseGlo FLuc -2%, Rab9 prom act 28% and SMN2 splice enh inconclusive.
CCOC(=O)c1ccc(NC(=O)c2c(NCc3sccc3C)sc3c2CCC(C)C3)cc1 (stereo unspecified) was read as FLuc modulator -2%.
Screening COc1ccccc1N1CCN(/N=C/c2cc(OC)c(O)c(OC)c2)CC1 returned ELG1 genotoxic 2%, NPC1 prom act -2%, FLuc modulator inconclusive, KinaseGlo FLuc -1%, Rab9 prom act 0% and SMN2 splice enh 27%.
`Cc1c(NC(=O)c2cccc(NC(=O)c3ccco3)c2)cccc1C(=O)O` gave ELG1 genotoxic 0%, NPC1 prom act -3%, FLuc modulator 19µM*, KinaseGlo FLuc 0%, Rab9 prom act 3% and SMN2 splice enh 8%.

Source: PubChem BioAssay (National Center for Advancing Translational Sciences (NCATS))
